AMA1 RON2 block – AMA1-RON2 (P. falciparum) interaction inhibition. 0.2% of 360,000 active. AlphaScreen AMA1-biotinylated RON2 peptide binding. Potency, µM (series often up to 58.2 µM), most hits filed as inhibitors. AID 720542; also: nearly all actives have a fitted effect of over 45% in size
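AMA1 (3D7) with his tag at 25 nM final met compounds first, then biotinylated RON2 peptide at 25 nM; detection used donor plus acceptor beads, 10 µg/mL apiece, read by AlphaScreen after 30 min at room temperature.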
Pf growth 96h – P. falciparum growth inhibition at 96 hours; P. falciparum luciferase reporter growth, 96 h; 6.9% of 320,000 active; Potency, µM (doses to about 28.7 µM), most hits filed as inhibitors
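P. falciparum expressing integrated firefly luciferase grown in erythrocytes (2% hematocrit, 0.05% parasitemia final) with compounds for 96 hours at 37 C, 5% CO2. Growth inhibition read as loss of luminescence after adding luciferase detection reagent.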
Shiga inhibitor – blocks Shiga toxin action in Vero cells; Vero cells, Shiga toxin protein synthesis inhibition reporter; 9.2% of 290,000 active; inhibition, % at 38.7 µM; in the data active = inhibition mostly above about 28%, no sharp cut-off; inactive = mostly below about 43%
Cycloheximide cs – affects cycloheximide protein synthesis inhibition readout, counter-screen; AID 2314; 12% of 300,000 active; max response, %; cell reporter, cycloheximide protein synthesis inhibition counterscreen; in the data active = max response mostly above about 13%, no sharp cut-off; inactive = mostly below about 14%; also: read at 38.3 µM for the half of the compounds with a filed dose
HCV inh – inhibitors of hepatitis C virus infection; Potency, µM (highest dose often 41.8 µM), most hits filed as inhibitors; 3.4% of 340,000 active; Huh7.5.1 HCVcc-Cre infection, luciferase reporter, 44 h
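HCVcc-Cre virus at an moi near 0.5 was added right after compound to cells cultured 4 h from seeding (1,000 cells/well). Luciferase activity was determined 44 h later, 15 min after substrate addition at RT.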
Pf growth 48h – P. falciparum growth inhibition at 48 hours (one generation); P. falciparum luciferase growth in erythrocytes, 48 h; Potency, µM (titrated, usually from 28.7 µM), usual class: inhibitors; 5.9% of 310,000 active
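In quantitative HTS format, infected erythrocytes bearing luciferase-reporter parasites were treated for a single generation at 37 C. Luminescence after adding detection reagent served as the growth measure.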
Numbers stand for hits. Shown are actives, neighbours in structure and some others; about 21% of the full set was active somewhere. Unless noted, calls follow the shape of the dose curve; as a rule, active = well fitted curve in the direction sought with a large enough effect; inconclusive = small, poorly fitted or top-dose-only effect, or another doubt; inactive = no such curve, though single readings can be large; an effect the other way counts as inactive or inconclusive.

How did CCn1cc(CNC(=O)c2cc(COc3ccc(F)cc3F)on2)cn1 do in these assays?
AMA1 RON2 block: inactive; Pf growth 96h: inactive; Shiga inhibitor: inactive; Cycloheximide cs: inactive; HCV inh: inconclusive; Pf growth 48h: inactive

Results for CSc1cc(C)c(OCC(=O)Nc2ccc(NC(C)=O)cc2)c(C)c1 ?
AMA1 RON2 block: inactive; Pf growth 96h: inactive; Shiga inhibitor: inactive; Cycloheximide cs: inactive; HCV inh: inactive; Pf growth 48h: inactive

How did COCc1cc(S(=O)c2ccc(Cl)cc2)nc(C)n1 (configuration not stated) do in these assays?
AMA1 RON2 block: inactive; Pf growth 96h: inactive; Shiga inhibitor: inactive; Cycloheximide cs: 16; HCV inh: inconclusive; Pf growth 48h: inactive

How did COc1ccc(NC(=O)COC(=O)c2c(-c3ccccc3)noc2C)cc1 do in these assays?
AMA1 RON2 block: inactive; Pf growth 96h: 10µM; Shiga inhibitor: inactive; Cycloheximide cs: inactive; HCV inh: inconclusive; Pf growth 48h: inconclusive

Results for Nc1nonc1-c1noc(CCCN2C(=O)c3ccccc3C2=O)n1 ?
AMA1 RON2 block: inactive; Pf growth 96h: inactive; Shiga inhibitor: 98; Cycloheximide cs: 112; HCV inh: inactive; Pf growth 48h: inactive

How did COc1cc2ncnc(NCc3cccs3)c2cc1OC do in these assays?
AMA1 RON2 block: inactive; Pf growth 96h: inactive; Shiga inhibitor: inactive; Cycloheximide cs: inactive; HCV inh: inactive; Pf growth 48h: inconclusive

What do the screens show for `Cc1ccc(S(=O)(=O)N(C)C[C@@H]2Oc3ccc(NS(C)(=O)=O)cc3CC(=O)N([C@H](C)CO)C[C@@H]2C)cc1`?
AMA1 RON2 block: inactive; HCV inh: 2.8µM

What do the screens show for `Cc1ccnc(NS(=O)(=O)c2ccc(NC(=O)CCc3ccccc3)cc2)n1`?
AMA1 RON2 block: inactive; Pf growth 96h: inactive; Shiga inhibitor: inactive; Cycloheximide cs: inactive; HCV inh: inactive; Pf growth 48h: inactive

What do the screens show for `CCOc1ccc(/C=N/NC(=O)c2ccccc2NC(=O)c2ccc(OC)cc2)cc1`?
AMA1 RON2 block: inactive; Pf growth 96h: inactive; Shiga inhibitor: 45.4; Cycloheximide cs: 60.3; HCV inh: inactive; Pf growth 48h: inactive

Results for CN(C)c1ccc(N=Nc2ccccc2C(=O)OCC(=O)NCC2CCCCC2)cc1 ?
AMA1 RON2 block: 11µM; Pf growth 96h: inactive; Shiga inhibitor: 72; Cycloheximide cs: 69; HCV inh: inactive; Pf growth 48h: inconclusive

How did COc1ccccc1/C=C/C(=O)Nc1ccc(S(=O)(=O)Nc2cc(C)on2)cc1 do in these assays?
AMA1 RON2 block: inactive; Pf growth 96h: inconclusive; Shiga inhibitor: inactive; Cycloheximide cs: inactive; HCV inh: inactive; Pf growth 48h: inactive

What do the screens show for `O=C(NCC(c1ccccc1)N1CCCC1)C1CCN(C(=O)Nc2ccccc2)CC1` (configuration not stated)?
AMA1 RON2 block: inactive; Pf growth 96h: inconclusive; HCV inh: inactive; Pf growth 48h: inconclusive

Results for COc1ccccc1Cn1c(=S)[nH]c2cc(C(=O)NCCCN3CCOCC3)ccc2c1=O ?
AMA1 RON2 block: inactive; Pf growth 96h: inactive; Shiga inhibitor: inactive; Cycloheximide cs: inactive; HCV inh: inconclusive; Pf growth 48h: inconclusive

Results for C/C(=N/NC(=O)c1ccc2c(c1)OCCO2)c1ccc([N+](=O)[O-])cc1 ?
AMA1 RON2 block: inactive; Pf growth 96h: inactive; Shiga inhibitor: 20.8; Cycloheximide cs: 15.0; HCV inh: inactive; Pf growth 48h: inactive

Results for COc1cnc(-c2ccccc2)nc1Sc1ccccc1 ?
AMA1 RON2 block: inactive; Pf growth 96h: inconclusive; Shiga inhibitor: inactive; Cycloheximide cs: inactive; HCV inh: 13µM; Pf growth 48h: inactive

Results for NS(=O)(=O)c1ccc(NC(=O)COC(=O)CCc2ccc(S(=O)(=O)N3CCOCC3)cc2)cc1 ?
AMA1 RON2 block: inactive; Pf growth 96h: inactive; Shiga inhibitor: inactive; Cycloheximide cs: inactive; HCV inh: inactive; Pf growth 48h: inactive

How did NC(=O)C1CCN(C(=O)COCc2cc(-c3ccc4c(c3)OCO4)on2)CC1 do in these assays?
AMA1 RON2 block: inactive; Pf growth 96h: inactive; Shiga inhibitor: inactive; Cycloheximide cs: inactive; HCV inh: inactive; Pf growth 48h: inactive

Results for Cc1ccc(-c2noc(/C=C/c3ccccc3)n2)cc1 ?
AMA1 RON2 block: inactive; Pf growth 96h: inactive; Shiga inhibitor: inactive; Cycloheximide cs: 19; HCV inh: inactive; Pf growth 48h: inactive

Screening data deposited in PubChem by National Center for Advancing Translational Sciences (NCATS).
